Measured values: PubChem BioAssay (NCI)
About 79,000 compounds went through this panel and 15% of them were active in at least one assay; those are over-represented in the sample as a whole. Activity calls are given as the source filed them. No stated cut-off is given here; in the data, active means growth inhibition above about 70%; inactive means the rest.

Tests used:
[1] = NCI Yeast Anticancer Drug Screen. Data for the wt1 strain (AID 149);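 further: 0% = growth of vehicle-treated wt1 cultures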; conditions: S. cerevisiae wt1 strain (SPY 50644) growth inhibition, active compounds read high
Method in brief: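 Readout: yeast growth inhibition, normalised to vehicle controls, in the wt1 strain exposed to test compounds.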

[2] = NCI Yeast Anticancer Drug Screen. Data for the rad50EPP+ strain (AID 151);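 further: 0% = growth of vehicle-treated control cultures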; conditions: S. cerevisiae rad50 mutant strain, active compounds read high
Method in brief: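 Exposing the rad50EPP+ strain to each compound, growth was compared with vehicle-only cultures to give inhibition.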

[3] = NCI Yeast Anticancer Drug Screen. Data for the rad50 strain (AID 155);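 further: 0% = growth of vehicle-only cultures of the same strain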; conditions: S. cerevisiae rad50 strain growth inhibition, active compounds read high
Method in brief: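 Compounds were tested on a yeast strain with an engineered DNA damage repair alteration; the reported value is growth inhibition normalised to vehicle treatment.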

[4] = NCI Yeast Anticancer Drug Screen. Data for the mec2-1 strain (AID 157); conditions: S. cerevisiae mec2-1 strain, active compounds read high
Method in brief: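 Readout is yeast growth inhibition, normalised to vehicle-treated controls, in the mec2-1 strain exposed to compound.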

[5] = NCI Yeast Anticancer Drug Screen. Data for the rad14 strain (AID 159);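 further: 0% = growth of vehicle-treated control cultures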; conditions: S. cerevisiae rad14 strain growth inhibition, active compounds read high
Method in brief: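 Compound-treated yeast with a defined DNA-repair lesion; growth inhibition normalised to vehicle-treated cultures.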

[6] = NCI Yeast Anticancer Drug Screen. Data for the sgs1 mgt1 strain (AID 161);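 further: 0% = growth of cultures given vehicle only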; conditions: S. cerevisiae sgs1 mgt1 strain, active compounds read high
Method in brief: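 This yeast growth screen uses a strain with defined DNA-repair lesions; compound-treated growth is compared with vehicle-treated growth.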

[7] = NCI Yeast Anticancer Drug Screen. Data for the CLN2oe strain (AID 163);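 further: 0% = growth of vehicle-only control cultures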; conditions: S. cerevisiae CLN2oe strain, active compounds read high
Method in brief: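 Values reflect how much compound exposure reduced yeast growth, referenced to vehicle-exposed cells. Assay organism is a strain with a defined genetic change affecting cell-cycle control.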

[8] = NCI Yeast Anticancer Drug Screen. Data for the cln2 rad14 strain (AID 165);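 further: 0% = growth equal to vehicle treated cultures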; conditions: S. cerevisiae cln2 rad14 strain, active compounds read high
Method in brief: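 Relative to vehicle controls, growth inhibition of compound-treated cln2 rad14 yeast was recorded.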

[9] = NCI Yeast Anticancer Drug Screen. Data for the bub3 strain (AID 167); conditions: S. cerevisiae bub3 mutant strain, active compounds read high
Method in brief: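 Growth of a checkpoint-deficient yeast mutant is measured after compound exposure. Values represent inhibition relative to vehicle.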

[10] = NCI Yeast Anticancer Drug Screen. Data for the wt2 strain (AID 169);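 further: 0% = growth of vehicle-treated yeast cultures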; conditions: S. cerevisiae wt2 strain growth inhibition, active compounds read high
Method in brief: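 Values express reduction in yeast growth under compound treatment, referenced to vehicle-treated cells.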

[11] = NCI Yeast Anticancer Drug Screen. Data for the sgs1 strain (AID 173);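 further: 0% = growth of vehicle-only control cultures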; conditions: S. cerevisiae sgs1 mutant, active compounds read high
Method in brief: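 Treat defined-mutant yeast with compound; measure growth; calculate inhibition relative to vehicle-treated cells.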

[12] = NCI Yeast Anticancer Drug Screen. Data for the mlh1 rad18 strain (AID 175); conditions: S. cerevisiae mlh1 rad18 strain growth inhibition, active compounds read high
Method in brief: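 Test agents were incubated with a yeast strain of defined genotype (DNA damage repair defect). Inhibition of growth was derived by comparison with vehicle-exposed cultures.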

[13] = NCI Yeast Anticancer Drug Screen. Data for the rad18 strain (AID 177); conditions: S. cerevisiae rad18 mutant growth inhibition, active compounds read high
Method in brief: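 A genetically defined yeast mutant impaired in DNA damage repair was treated with test compounds, then its growth was measured against cultures receiving vehicle alone.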

[14] = NCI Yeast Anticancer Drug Screen. Data for the mlh1 strain (AID 171);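 further: 0% = growth of vehicle-treated control cultures of the same strain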; conditions: S. cerevisiae mlh1 strain growth inhibition, active compounds read high
Method in brief: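 Steps: expose the defined-mutant yeast strain to compound; expose a parallel culture to vehicle; measure growth; express compound effect as inhibition relative to the vehicle culture.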

[15] = NCI Yeast Anticancer Drug Screen. Data for the mgt1 strain (AID 153); conditions: S. cerevisiae mgt1 mutant growth inhibition, active compounds read high
Method in brief: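 Genetically defined yeast (mgt1) treated with compound; inhibition of growth expressed against vehicle-treated controls.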

[16] = at 5.0 µM (retest, dose inferred, filed as 0.5)
[17] = at 50.0 µM (retest, dose inferred, filed as 5.0)

Measured: growth inhibition

CCCC(=O)OC(OC(=O)CCC)c1ccc([N+](=O)[O-])o1
active: [2]; at 33.0 µM 83% | [2]; at 100.0 µM 93% | [3]; at 100.0 µM 83% | [12]; [17] 71% | [13]; at 33.0 µM 85% | [13]; at 100.0 µM 94%
inactive: [1]; at 1.2 µM -3% | [1]; at 3.7 µM -2% | [1]; at 11.0 µM -1% | [1]; at 33.0 µM 2% | [1]; at 100.0 µM 11% | [2]; at 1.2 µM 2% | [2]; at 3.7 µM 15% | [2]; at 11.0 µM 46% | [3]; at 1.2 µM -2% | [3]; at 3.7 µM -1% | [3]; [16] 22% | [3]; at 11.0 µM 10% | [3]; at 33.0 µM 47% | [3]; [17] 34% | [3]; at 50.0 µM 63.9% | [4]; at 1.2 µM -4% | [4]; at 3.7 µM -1% | [4]; [16] 17% | [4]; at 11.0 µM 2% | [4]; at 33.0 µM 5% | [4]; [17] 8% | [4]; at 50.0 µM -1.45% | [4]; at 100.0 µM 20% | [5]; at 1.2 µM -6% | [5]; at 3.7 µM -4% | [5]; at 11.0 µM 1% | [5]; at 33.0 µM 7% | [5]; at 100.0 µM 26% | [6]; [16] 14% | [6]; [17] 55% | [6]; at 50.0 µM 53.4% | [7]; at 1.2 µM -1% | [7]; at 3.7 µM -8% | [7]; at 11.0 µM -10% | [7]; at 33.0 µM -5% | [7]; at 100.0 µM 8% | [8]; [16] 1% | [8]; [17] 8% | [8]; at 50.0 µM 12.1% | [9]; at 1.2 µM -4% | [9]; at 3.7 µM -5% | [9]; [16] 2% | [9]; at 11.0 µM -4% | [9]; at 33.0 µM -3% | [9]; [17] 7% | [9]; at 50.0 µM 14.4% | [9]; at 100.0 µM 3% | [10]; at 1.2 µM -3% | [10]; at 3.7 µM -3% | [10]; at 11.0 µM -3% | [10]; at 33.0 µM 1% | [10]; at 100.0 µM 11% | [11]; at 1.2 µM -1% | [11]; at 3.7 µM 1% | [11]; at 11.0 µM 7% | [11]; at 33.0 µM 21% | [11]; at 100.0 µM 61% | [12]; [16] 22% | [12]; at 50.0 µM 35.1% | [13]; at 1.2 µM 1% | [13]; at 3.7 µM 14% | [13]; at 11.0 µM 42%

COc1ccc2nc(N/N=C/c3sccc3C)cc(C)c2c1
inactive: [1]; at 1.2 µM -39% | [1]; at 3.7 µM -32% | [1]; at 11.0 µM -6% | [2]; at 1.2 µM -18% | [2]; at 3.7 µM -19% | [2]; at 11.0 µM -21% | [2]; at 33.0 µM 15% | [3]; at 1.2 µM -22% | [3]; at 3.7 µM -27% | [3]; [16] 4% | [3]; at 11.0 µM -12% | [3]; [17] 68% | [4]; at 1.2 µM -13% | [4]; at 3.7 µM 4% | [4]; [16] -10% | [4]; at 11.0 µM 12% | [4]; [17] 56% | [5]; at 1.2 µM -50% | [5]; at 3.7 µM -19% | [5]; at 11.0 µM -21% | [7]; at 1.2 µM -2% | [7]; at 3.7 µM -6% | [7]; at 11.0 µM -1% | [9]; at 1.2 µM 12% | [9]; at 3.7 µM 14% | [9]; at 11.0 µM 38% | [10]; at 1.2 µM 18% | [10]; at 3.7 µM 4% | [10]; at 11.0 µM 27% | [14]; at 1.2 µM 8% | [14]; at 3.7 µM -3% | [14]; at 11.0 µM 35% | [11]; at 1.2 µM -30% | [11]; at 3.7 µM -45% | [11]; at 11.0 µM -16% | [12]; [16] -5% | [13]; at 1.2 µM 5% | [13]; at 3.7 µM 16% | [13]; at 11.0 µM 8%
active: [1]; at 33.0 µM 96% | [1]; at 100.0 µM 95% | [2]; at 100.0 µM 76% | [3]; at 33.0 µM 94% | [3]; at 50.0 µM 85.5% | [3]; at 100.0 µM 94% | [4]; at 33.0 µM 96% | [4]; at 50.0 µM 87.5% | [4]; at 100.0 µM 95% | [5]; at 33.0 µM 97% | [5]; at 100.0 µM 90% | [6]; [16] 96% | [6]; [17] 96% | [6]; at 50.0 µM 84.1% | [7]; at 33.0 µM 96% | [7]; at 100.0 µM 94% | [8]; [16] 95% | [8]; [17] 95% | [8]; at 50.0 µM 81% | [9]; [16] 96% | [9]; at 33.0 µM 98% | [9]; [17] 98% | [9]; at 50.0 µM 86% | [9]; at 100.0 µM 96% | [10]; at 33.0 µM 98% | [10]; at 100.0 µM 96% | [14]; at 33.0 µM 97% | [14]; at 100.0 µM 92% | [11]; at 33.0 µM 98% | [11]; at 100.0 µM 95% | [12]; [17] 83% | [12]; at 50.0 µM 87.8% | [13]; at 33.0 µM 98% | [13]; at 100.0 µM 96%

O=C(CCC(=O)c1ccc(O)cc1)Oc1ccc(O)cc1
inactive: [1]; at 1.2 µM -2% | [1]; at 3.7 µM 2% | [1]; at 11.0 µM -2% | [1]; at 33.0 µM -2% | [1]; at 100.0 µM 1% | [2]; at 1.2 µM 5% | [2]; at 3.7 µM 9% | [2]; at 11.0 µM 15% | [2]; at 33.0 µM 17% | [2]; at 100.0 µM 24% | [15]; at 1.2 µM 1% | [15]; at 3.7 µM -1% | [15]; at 11.0 µM 2% | [15]; at 33.0 µM 2% | [15]; at 100.0 µM 3% | [3]; at 1.2 µM 2% | [3]; at 3.7 µM 4% | [3]; [16] -13% | [3]; at 11.0 µM 2% | [3]; at 33.0 µM 6% | [3]; [17] 16% | [3]; at 50.0 µM -2.75% | [3]; at 100.0 µM 11% | [4]; at 1.2 µM -1% | [4]; at 3.7 µM 3% | [4]; [16] -2% | [4]; at 11.0 µM 3% | [4]; at 33.0 µM 7% | [4]; [17] -11% | [4]; at 50.0 µM -22.5% | [4]; at 100.0 µM 5% | [6]; [16] -8% | [6]; [17] 10% | [6]; at 50.0 µM 2.2% | [7]; at 1.2 µM 3% | [7]; at 3.7 µM -11% | [7]; at 11.0 µM 5% | [7]; at 33.0 µM 3% | [7]; at 100.0 µM 6% | [8]; [16] -9% | [8]; [17] 40% | [8]; at 50.0 µM 8.3% | [9]; at 1.2 µM 12% | [9]; at 3.7 µM 21% | [9]; [16] 18% | [9]; at 11.0 µM 33% | [9]; at 33.0 µM 40% | [9]; [17] 67% | [9]; at 50.0 µM 29.1% | [9]; at 100.0 µM 47% | [10]; at 1.2 µM -1% | [10]; at 3.7 µM -1% | [10]; at 11.0 µM -2% | [10]; at 33.0 µM 1% | [10]; at 100.0 µM -1% | [14]; at 1.2 µM 3% | [14]; at 3.7 µM 0% | [14]; at 11.0 µM 2% | [14]; at 33.0 µM 1% | [14]; at 100.0 µM 4% | [11]; at 1.2 µM 1% | [11]; at 3.7 µM 1% | [11]; at 11.0 µM 1% | [11]; at 33.0 µM 4% | [11]; at 100.0 µM 6% | [12]; [16] -18% | [12]; [17] 25% | [12]; at 50.0 µM 1.35% | [13]; at 1.2 µM 1% | [13]; at 3.7 µM -3% | [13]; at 11.0 µM -4% | [13]; at 33.0 µM -4% | [13]; at 100.0 µM -4%
